High-throughput results (PubChem)
This is a sample that favours compounds with a hit; in the whole collection about 2.4% have one here.
D2 PAM-1: positive allosteric modulators of human D2 dopamine receptor. P14416. HEK293 T-REx D2, calcium flux, EC20 dopamine potentiation. potentiation, % at 10 µM. 340,000 tested, 0.34% active. AID 485347;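 active = potentiation over 3 SD above the plate norm, cut at about 30% in these data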
Target sequence (P14416 whole entry, looked up): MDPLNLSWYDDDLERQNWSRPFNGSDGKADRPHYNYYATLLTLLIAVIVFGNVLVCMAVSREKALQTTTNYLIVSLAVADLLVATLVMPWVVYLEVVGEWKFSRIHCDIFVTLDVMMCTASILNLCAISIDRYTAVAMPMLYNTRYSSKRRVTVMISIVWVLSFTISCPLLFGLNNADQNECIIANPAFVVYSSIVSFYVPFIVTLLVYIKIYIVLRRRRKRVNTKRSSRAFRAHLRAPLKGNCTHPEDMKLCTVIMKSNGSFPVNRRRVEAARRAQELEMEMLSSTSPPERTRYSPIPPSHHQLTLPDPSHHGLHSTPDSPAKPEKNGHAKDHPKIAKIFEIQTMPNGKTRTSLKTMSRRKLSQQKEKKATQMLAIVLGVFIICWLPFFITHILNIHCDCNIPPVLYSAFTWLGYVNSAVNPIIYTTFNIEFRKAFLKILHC
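Tetracycline-induced HEK293 T-REx cells force-coupled to calcium signalling expressed D2; compounds were pin-added after a 10 s baseline, read kinetically 180 s, then an EC20 dopamine challenge followed with a further 180 s calcium read.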
D2 ag-1: agonists of human D2 dopamine receptor; HEK293 T-REx D2 cells, calcium flux agonist mode; activation, % at 2 µM; 340,000 tested, 0.53% active;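 active = activation over 3 SD above normal in the single-dose calcium agonist read, cut at about 30% in these data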
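HEK293 Trex D2 cells, tetracycline-induced, o/n 30 C 5% CO2; no-wash Ca dye, RT 30–90 min; 10-cycle baseline, 23 nl cpd added, kinetic Ca read 180 s; agonist hits = positive Ca response.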
D2 antag: antagonizes the human D2 dopamine receptor; P14416; HEK293 TREx D2 cells, calcium flux, dopamine EC80; inhibition, % at 10 µM; 340,000 tested, 2% active; AID 485344; in the data active = inhibition above about 30%; inactive = below that, where a call was filed
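HEK293 T-REx D2 cells, tet-induced, calcium dye no-wash. Cpd pintool add, 180 s kinetic, then EC80 DA, 180 s kinetic. Ca flux read.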
D2 PAM-2: potentiates the human D2 dopamine receptor allosterically; DiscoveRx D2 beta-arrestin cells, luminescence, 90 min; 100% = 57 uM dopamine signal; potentiation, % (test concentration not listed); 360,000 tested, 0.23% active; AID 624464; in the data active = potentiation above about 50%; inconclusive = mostly about 30% to 49%
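PathHunter beta-arrestin assay in DiscoveRx D2 cells. Compounds were added with an EC20 of dopamine (50 nM final) for 90 min at 37 deg C. Luminescence was read 1 h after detection reagent, with 57 uM dopamine as the EC100 control.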
D2 ag-2: activates the human D2 dopamine receptor; 360,000 tested, 0.084% active; activation, % (test concentration not listed); P14416; DiscoveRx PathHunter D2 beta-arrestin, luminescence, 90 min; 100% = 57 uM dopamine signal; in the data active = activation above about 40%; inconclusive = between about 15% and that limit
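Agonist mode: compounds alone added to overnight-plated D2 PathHunter cells for 90 min at 37 C, with 57 uM final dopamine (EC100) defining full response. Beta-arrestin recruitment detected by chemiluminescent reagent, read after 1 h at ambient temperature.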
Numbers stand for hits; - = inactive; ? = inconclusive; . = no result shown.

SMILES	D2 PAM-1	D2 ag-1	D2 antag	D2 PAM-2	D2 ag-2
CC(c1ccco1)N(C(=O)c1ccccc1F)c1ccccn1 (stereo not given)	-	-	-	-	-
COc1ccc(OC)c(CCNC(=O)Cn2ccc3cc(S(=O)(=O)N4CCCC4)ccc32)c1	-	-	-	-	-
Cc1c(Br)c([N+](=O)[O-])nn1C(C)C(=O)Nc1ccc2c(c1)OCO2 (stereo not given)	-	-	40	-	-
CCCCOC(=O)c1ccc(NC(=O)c2ccc3c(c2)CCN3S(C)(=O)=O)cc1	-	.	.	.	.
O=C(Nc1nc2cc3c(cc2s1)OCCO3)c1ccc([N+](=O)[O-])o1	-	-	37.1	-	-
CCCn1c2ccccc2c2cnn(CC(=O)NCCc3ccc(C)cc3)c(=O)c21	-	-	.	.	.
Cc1nnc(NC(=O)c2ccc(S(=O)(=O)N3CCCCCC3)cc2)o1	-	-	-	-	-
CC(=O)Oc1ccc(N(c2ccccc2)S(=O)(=O)c2ccc(C)cc2)cc1	39	-	-	-	-
Cc1c(C(=O)Nc2ccc(F)cc2F)oc2ccc3c(c12)C(=O)CC(C)(C)O3	-	-	.	.	.
CC(=O)C(Sc1nc(-c2ccccc2Cl)nc2c1c(=O)n(C)c(=O)n2C)C(=O)N(C)C (stereo not given)	-	-	.	.	.
CCOC(=O)c1[nH]c2c(c1-c1ccccc1)C(=O)CC(c1ccccc1)C2 (stereo not given)	-	-	31	-	-
COc1ccc(S(=O)(=O)N2CCC(Oc3ccc(-n4cnnn4)cc3)CC2)cc1OC	-	-	.	.	.
O=C1c2ccccc2NC2CCCCCN12 (stereo not given)	30	-	-	-	-
COc1ccc(OC)c(-c2cc(C(=O)Nc3cc(C)on3)no2)c1	-	-	38	-	-
CS(=O)(=O)c1ccc2nc(NC(=O)CN3CCN(Cc4ccccc4)CC3)sc2c1	-	-	45	-	-
C/C(N)=C(/C#N)C(=O)COC(=O)c1cc(-c2ccc(Br)cc2)nc2ccccc12	-	-	47	-	-
FC(F)(F)c1cccc(N2CCN(CC3CC=CCC3)CC2)c1 (stereo not given)	-	-	73.2	-	-
O=C(Cn1cnc2c(nnn2-c2ccccc2)c1=O)NCCc1ccccc1	56	-	-	-	-
O=C(CSc1nc(C2CCCCC2)nc2ccccc12)NCc1ccco1	-	-	66.7	-	-
COc1ccc(OCCCN2CCc3ccccc3C2)cc1	-	-	71.9	-	-
Cc1cccc(C)c1-n1ncc(C(=O)Nc2ccc3c(c2)OCCO3)c1C1CCN(C(=O)OC(C)(C)C)CC1	-	-	.	.	.
Cc1ccc(/C=N/NC(=O)CSc2nnc(-c3ccccc3)n2-c2ccc(Cl)cc2)o1	-	-	-	54	-
COc1cc(/C=N/NC(=S)Nc2cccc(S(=O)(=O)N(C)C)c2)cc(OC)c1O	40	-	-	-	-
Cc1ccc2[nH]c3c(=O)n(CC(=O)NCCCN4CCN(c5ccc(F)cc5)CC4)ncc3c2c1	-	-	63	-	-
COc1ccc(C(=O)CC2(O)C(=O)N(Cc3ccccc3)c3ccc(Br)cc32)cc1 (stereo not given)	-	-	.	.	.
SMILES	D2 PAM-1	D2 ag-1	D2 antag	D2 PAM-2	D2 ag-2
OCCC1CN(Cc2ccc(F)cc2Cl)CCN1CCc1ccccc1 (stereo not given)	-	-	-	-	-
COc1ccc(S(=O)(=O)N(CC(=O)Nc2cccc(C(F)(F)F)c2)c2ccc(C)cc2)cc1	-	-	.	.	.
CCn1c(SCC(=O)NCc2ccc3c(c2)OCO3)nnc1-c1c[nH]c2ccccc12	34.3	-	-	-	-
COc1ccc(CCNC(=S)NC2CCN(Cc3ccccc3)CC2)cc1	-	-	71	-	-
Cc1nnc(SC(C)C(=O)NCC2CCCO2)s1 (stereo not given)	-	-	31	-	-
CCOC(=O)CCc1c(C)c2cc3c(c(C)c2oc1=O)OCN(CCc1ccccc1OC)C3	-	-	.	.	.
O=C(CCc1nnc2n(Cc3ccc(Cl)cc3)c(=O)c3ccccc3n12)N1CCN(c2ccccn2)CC1	-	-	-	-	-
COC(=O)c1cc(C)nc2c1c(=O)nc(SCc1ccccc1F)n2C1CC1	-	-	.	.	.
CCc1cccc(NC(=O)Cn2cc(C(=O)c3ccncc3)c(=O)c3cc(C)c(C)cc32)c1	-	-	.	.	.
O=c1c2ccccc2nc(SCc2cc(F)cc3c2OCOC3)n1Cc1ccco1	-	-	-	-	-
COc1ccc(CCNc2ncnc3onc(C)c23)c(OC)c1	-	-	.	.	.
COc1cc(C(=O)N/N=C(\C)Cc2ccccc2)cc(OC)c1OC	.	.	.	-	-
COc1ccc(CN2C3CCCC2CC(NC(=O)Nc2ccccc2C)C3)cc1 (stereo not given)	.	.	.	-	-
